Experimental data taken from PubChem BioAssay AID1671448 (Corson Lab, School of Medicine, Indiana University, 2021).
About 660 (3.3%) of roughly 20,000 compounds were called active.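 Rule for the calls: active = enzyme reaction rate more than 3 SD below the solvent-only control wells on the same plate; inactive = the rest.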 What follows is part of a selection rich in actives, with near analogues and random picks from the rest.

target: Ferrochelatase, mitochondrial (Homo sapiens) (UniProt P22830); experiment: FECH heme synthesis enzyme blockers – biochemical, purified FECH, Ni-mesoporphyrin absorbance, primary screen (AID 1671448); settings: Ni-mesoporphyrin absorbance 550 nm, screened at 10 µM (by protocol)
Sequence (P22830 whole entry, looked up): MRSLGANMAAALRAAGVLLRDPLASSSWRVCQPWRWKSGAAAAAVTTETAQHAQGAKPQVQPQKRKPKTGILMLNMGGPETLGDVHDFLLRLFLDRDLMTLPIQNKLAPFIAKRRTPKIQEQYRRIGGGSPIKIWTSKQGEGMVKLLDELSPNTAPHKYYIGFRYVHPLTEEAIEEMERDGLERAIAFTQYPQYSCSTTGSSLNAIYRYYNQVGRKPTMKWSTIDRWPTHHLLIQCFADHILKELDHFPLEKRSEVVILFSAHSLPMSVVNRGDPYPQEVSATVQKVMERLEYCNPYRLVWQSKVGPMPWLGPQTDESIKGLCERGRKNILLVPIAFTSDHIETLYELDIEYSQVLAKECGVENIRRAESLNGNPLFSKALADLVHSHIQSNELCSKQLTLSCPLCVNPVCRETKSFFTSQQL

outcome, inactive:
CCC1=C(c2ccc(OC)cc2)S(=O)(=O)N(CC(=O)NCc2ccc(OC(C)C)cc2)C1=O
Cc1cccc(CN2CCCN(CC(=O)Nc3ccc(Cl)cc3)S2(=O)=O)c1
Cc1c(F)cccc1NC(=O)CNC(c1ccccn1)C(F)(F)F (configuration not stated)
CCOc1ccc(-c2nc(Cn3c(=O)c4cnc(-c5ccc(OC)cc5)nc4n(C)c3=O)c(C)o2)cc1
CC(=O)N1CCN(Cc2nc3c(C)c(C)ccc3[nH]2)CC1
COc1cccc(C(=O)N(Cc2nc3nc(C)cc(C)n3n2)c2ccccc2)c1
CNCc1cc(-c2ccc(C)c3ncccc23)ccc1OC
CC(Cc1ccc2c(c1)OCO2)CN1CCC(NS(C)(=O)=O)CC1 (configuration not stated)
Cc1ccc(Cn2c(CCNC(=O)Nc3cc(C)ccc3C)nc3cccnc32)cc1
Cc1nnc(SCC(=O)N2CCC(C(O)C(C)C)CC2)s1 (configuration not stated)
CC(C)(C)CNC(=O)c1[nH]cnc1C(=O)NCC1CC1
Cc1cccc(C(C(=O)NC2CCN(S(C)(=O)=O)CC2)N(C)C)c1 (configuration not stated)
CCc1nc(C)sc1CNC(=O)[C@H](N)CC(C)C
Cc1ccc2nc(CNC(=O)Cc3ccc4c(c3)OCO4)[nH]c2c1
C=CCn1c(=O)c2cnc(-c3ccc(OC)cc3)nc2n(C)c1=O
CCOc1ccc(N2CC(NC(=O)CC)CC2=O)cc1 (configuration not stated)
Cc1cc2nc(COc3ccc(Cl)cc3NC(=O)COc3ccccc3C)cc(=O)n2o1
CCOC1CCN(Cc2cc3cc4c(cc3[nH]c2=O)CCC4)CC1
Cc1ccc(C2=CC(c3c(F)cccc3Cl)n3nc(NC(=O)c4ccco4)nc3N2)cc1 (configuration not stated)
CCc1cccc(NS(=O)(=O)c2ccc3c(c2)CCN3C(=O)CCC(=O)N2CCOCC2)c1
COc1cccc2c1OCCCN(C(=O)[C@@H]1Cc3ccccc3N1)C2
O=C(Nc1nc2n(n1)C(c1ccc(F)cc1)C=C(c1ccc(Cl)cc1)N2)c1cccnc1 (configuration not stated)
CCOC(=O)Cn1c(=O)n(-c2ccc(C)c(C)c2)c2nc(-c3ccccc3C)nc(C(N)=O)c21
CN(C)c1ccc(CNC(=O)c2nc(N3CCCC3)c3oc4ccccc4c3n2)cc1
O=C(CN1CCN(Cc2ccccc2Cl)S1(=O)=O)Nc1ccccc1Cl
Cc1cccc(NCc2cc(=O)n3[nH]c(-c4ccc(C(C)(C)C)cc4)nc3n2)c1
NC(=O)c1cccc(CC2CCN(C(=O)c3cnn4cccnc34)C2)c1 (configuration not stated)
CCc1c(C)nc2ncnn2c1Sc1ccc(NC(=O)Nc2cccc(C)c2C)cc1
CCN(CC)c1nc(Nc2ccc(C)cc2)c2cnn(-c3ccccc3)c2n1
COc1ccc(CNC(=O)N2CCN(c3cc(-c4ccc(OC)cc4)ncn3)CC2)cc1
Cc1ccc(-c2ccnc(NCc3cnn4ccccc34)n2)c(C)n1
COc1ccc(N2C(=O)CCS2(=O)=O)cc1S(=O)(=O)Nc1cc(Cl)ccc1C
COc1ccccc1CNc1nc2nc(CNc3ccc(F)cc3)cc(=O)n2[nH]1
CC(C)CNc1nc(Nc2ccc(Cl)cc2)c2cnn(-c3ccccc3)c2n1
COc1ccccc1-c1cc2n(C)c(C)c(CCC(=O)Nc3ccccc3F)c(=O)n2n1
O=C(CCn1nnc2ccccc21)N1CCCC(c2ccn[nH]2)C1 (configuration not stated)
Cc1ccsc1CN(C)C(=O)c1ccc(-c2ncn[nH]2)cc1
CCCc1c(C)nc2ncnn2c1Sc1ccc(NS(=O)(=O)c2cc(C)cc(C)c2C)cc1
Cc1cc(C)cc(C(=O)NCCn2c(-c3ccccc3)nc3cccnc32)c1
COc1ccc(Nc2cc(C)nc(Nc3ccc(NC(=O)c4ccc(C)cc4)cc3)n2)cc1
Cc1noc(C)c1CN(C)Cc1ccc(C2CCCO2)s1 (configuration not stated)
Cc1ccc(-c2c(-c3ccccc3)ncn2CCN2CCCC2=O)c(F)c1
c1ccc(-c2ccc(-c3nccn3CCN3CCOCC3)s2)cc1
CCOC(=O)N1CCC(NCc2ccccc2-n2ccnc2C)CC1
COc1ccccc1-c1nc(Cn2c(=O)c3cnc(-c4ccc(Cl)cc4)nc3n(C)c2=O)c(C)o1
COc1ccccc1C(=O)Nc1ccccc1Sc1c(C)c(C)nc2nc(-c3ccccc3)nn12
CC(c1cccs1)N(C)Cc1cnc(-c2ccco2)nc1 (configuration not stated)
COc1cccc(CN2CC(=O)N(Cc3cccc(C(F)(F)F)c3)c3ccccc3S2(=O)=O)c1
CCc1c(C)nc2ncnn2c1Sc1ccc(NC(=O)Cc2cccs2)cc1
CC(C)NC(=O)C1CCC(Cn2c(=O)c3sccc3n(CC(=O)NCc3ccco3)c2=O)CC1 (configuration not stated)
CCC(=O)Nc1ccccc1-c1nnc(SC(CC)C(=O)Nc2ccc(OC)cc2)[nH]c1=O (configuration not stated)
Cn1c(=O)n(Cc2ccc(F)cc2Cl)c(=O)c2cnc(-c3cccnc3)nc21
O=C(NCC1CCN(Cc2ccccc2F)C1)c1cc(Cl)no1 (configuration not stated)
Cc1ccc(C2=CC(c3ccc(F)cc3)n3nc(NC(=O)c4cccs4)nc3N2)cc1 (configuration not stated)
O=C(O)[C@H]1C[C@@H](O)CCN1C(=O)C1(c2ccc(Cl)cc2)CC1
COC(=O)c1ccc(NC(=O)CN2CCN(Cc3ccc(C)cc3)S2(=O)=O)cc1
COc1nc2c(cc1CNC(=O)c1ccncc1F)C(=O)N(C1CCCC1)C2
CCc1c(C)nc2ncnn2c1Sc1ccc(NS(=O)(=O)c2cc(OC)ccc2OC)cc1
CCCC(=O)NC1CC(=O)N(c2ccc(OCC)cc2)C1 (configuration not stated)
Cc1noc(C)c1S(=O)(=O)N1CC(c2cccnc2)C1
CC(C)c1c(-c2ccccc2)ncn1CC(=O)N1CCNCC1
CCc1cc(Sc2ccccc2NC(=O)Cc2ccccc2)n2nc(C)nc2n1
CCCn1ccnc1C1CC(=O)Nc2c1c(C(C)C)nn2-c1ccccc1 (configuration not stated)
Cc1nn(C)cc1-c1c(-c2ccccc2)ncn1CCNC(=O)c1ccncc1
O=C(C1CCCN(C2CCN(Cc3cccnc3)CC2)C1)N1CC=CC1 (configuration not stated)
CN(CCC1CCCCO1)C(=O)c1ccc(CSc2ncn[nH]2)o1 (configuration not stated)
Cc1cccc(CNC(=O)N2CCN(Cc3nc4cccnc4n3-c3ccc(F)cc3)CC2)c1
Cc1nnnn1CCCN1CCC(Cc2cccc(C(=O)O)c2)CC1
COc1ccc(N2C(=O)CCS2(=O)=O)cc1S(=O)(=O)Nc1ccc(C(C)C)cc1
Cc1ccc(-c2cc(Nc3ccc(C(N)=O)cc3)nc(C)n2)cc1
Cc1cc(C)n(CCC(=O)N(Cc2ccccc2C)CC2CCCO2)c(=O)n1 (configuration not stated)
COc1ccc(N2CCCS2(=O)=O)cc1NC(=O)COc1ccc(C)cc1
Cc1ccccc1S(=O)(=O)N1CCN(Cc2nc3cccnc3n2-c2ccccc2)CC1
CC(C)c1nc(CN(C)C(=O)c2cnn3ccn(C)c23)cs1
CCOC(=O)c1cccc(Nc2cc(-c3ccc(C)cc3)nc(C)n2)c1
Cc1cc(C)c(-c2c(-c3ccccc3)ncn2CCOCCO)c(C)c1
Cc1ccc(S(=O)(=O)N2CCN(c3cc(-c4ccc(F)cc4)ncn3)CC2)cc1C
CCCOc1cccc(-c2c(Nc3ccccc3)oc3c2c(=O)n(C)c(=O)n3C)c1
O=C(Nc1nc2n(n1)C(c1c(F)cccc1Cl)C=C(c1ccccc1)N2)c1ccc(F)cc1 (configuration not stated)
CCOCCCNC(=O)C1CCN(c2ccc(-c3ccc(C)cc3)nn2)CC1
C=CCOc1c(Cl)cc(C(=O)NCCc2cnc[nH]2)cc1Cl
Cc1cccc(-c2ncc(CNCCNC(=O)c3ccccc3Cl)cn2)c1
Cc1ccc(S(=O)(=O)N2CCN(c3cc(-c4cccc(F)c4)ncn3)CC2)cc1C
COc1ccc(OC)c(S(=O)(=O)Nc2ccc(Sc3c(C)c(C)nc4ncnn34)cc2)c1
CCC1=C(c2ccc(OC)cc2)S(=O)(=O)N(CC(=O)Nc2cccc(Cl)c2)C1=O
CCCSc1ncc(CN2CCC3(CCC(=O)N(C)CC3)CC2)cn1
O=S(=O)(NCCn1c(-c2ccccc2)nc2cccnc21)c1ccc(C2CCCCC2)cc1
Cc1cc2cc(C(=O)NCCSCc3nc[nH]c3C)ccc2o1
COc1ccc(CNc2nc3nc(CNc4ccc(Br)cc4)cc(=O)n3[nH]2)cc1
CCc1ccc(CNC(=O)Cn2c(=O)c3cnc(-c4ccccc4)nc3n(C)c2=O)cc1
COCCNC(=O)Cn1c(C(=O)OC)cc2ccsc21
Cc1ccc(CSc2ncc(Cl)c(C(=O)Nc3ccc(S(N)(=O)=O)cc3)n2)cc1
CCOc1ccc(N(Cc2nc3nc(C)cc(C)n3n2)C(=O)c2ccco2)cc1
CCn1c(=O)n(-c2ccc(C)c(C)c2)c2nc(-c3ccc(F)cc3F)nc(C(N)=O)c21
COc1ccc(CNc2nc3nc(CNc4ccc(C)cc4)cc(=O)n3[nH]2)cc1
CCC1(CC)CN(C(=O)c2nnc(COC)o2)CCO1
O=C(Nc1nc2n(n1)C(c1ccc(Cl)cc1)C=C(c1ccc(Cl)cc1)N2)c1ccccc1 (configuration not stated)
Cc1ccc(-n2c(=O)n(C)c3c(C(N)=O)nc(-c4ccc(Cl)cc4)nc32)cc1C
CCCc1cc(=O)n2[nH]c(CNc3ccc(C)cc3C)nc2n1
O=C(CN1CCN(Cc2ccccc2Cl)S1(=O)=O)Nc1ccc2c(c1)OCCO2
Fc1ccc(-c2cc(CNc3nccc(C4CCCC4)n3)no2)cc1
Cc1cc(C)c(CN2CCN(Cc3ccccc3Cl)S2(=O)=O)c(C)c1
COc1ccc(CNc2nc3nc(CNc4ccc(C)c(Cl)c4)cc(=O)n3[nH]2)cc1
Cc1cccc(Cn2c(=O)c3cnc(-c4ccncc4)nc3n(C)c2=O)c1
CSC(C)(C)CC(C)NCC(=O)Nc1ccccc1C (configuration not stated)
CCN(CC)CCNc1nc(Nc2cccc(C)c2)c2cnn(-c3ccccc3)c2n1

outcome, active:
O=S(=O)(NCCn1c(-c2ccccc2)nc2cccnc21)c1ccc(Br)cc1
CCCc1c(C)nc2ncnn2c1Sc1ccc(NC(=O)C(C)(C)C)cc1
CC(C)(C)c1ccc(-c2nc3nc(CNc4ccccc4Cl)cc(=O)n3[nH]2)cc1
Cc1cccc(-c2nc3nc(CN(C)Cc4ccccc4)cc(=O)n3[nH]2)c1
CC(COc1ccccc1)NCc1nnc(-c2ccccc2)o1 (configuration not stated)
COc1ccc(CNC(=O)CN2c3ccc(C(C)C)cc3-c3ccccc3S2(=O)=O)cc1
CCc1c(C)nc2ncnn2c1Sc1ccc(NC(=O)c2cc(OC)cc(OC)c2)cc1
Cc1ccc(C)c(N2C(=O)N(Cc3cc(F)cc(F)c3)c3ccccc3S2(=O)=O)c1
Cc1cc(F)cc(-c2c(-c3ccccc3)ncn2CCN2CCC(O)CC2)c1
CCc1ccc(S(=O)(=O)Nc2ccc(Sc3c(CC)c(C)nc4ncnn34)cc2)cc1
O=C(NCc1ccccc1)c1nc[nH]c1C(=O)NCc1cccc(C(F)(F)F)c1
CC(=O)Nc1ccc(S(=O)(=O)N2CCN(Cc3nc4cccnc4n3-c3ccc(C)cc3)CC2)cc1
Cc1ccc(C2=CC(c3ccc(C)cc3)n3nc(NC(=O)c4ccco4)nc3N2)cc1 (configuration not stated)
C=CCn1c(=O)c2cnc(-c3ccc(Cl)cc3)nc2n(C)c1=O
COc1ccc(CNc2nc3nc(CN4CCN(c5ccccc5OC)CC4)cc(=O)n3[nH]2)cc1
CCCCN(C)c1nc(Nc2ccc(OC)cc2)c2cnn(-c3ccccc3)c2n1
